AmpC inh detg = AmpC beta-lactamase inhibition with detergent present | P00811 | AmpC hydrolysis of nitrocefin, absorbance 480 nm, 0.01% Triton | Potency, µM (highest dose often 114 µM), inactives show at the top dose activity change, negative = inhibition, usual class: inhibitors | 370,000 tested, 0.041% active | AID 485294;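 note: 0% = no-compound wells and -100% = no-enzyme wells; nearly all actives have a fitted effect of over 25% in size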
Target sequence (P00811 whole entry, looked up): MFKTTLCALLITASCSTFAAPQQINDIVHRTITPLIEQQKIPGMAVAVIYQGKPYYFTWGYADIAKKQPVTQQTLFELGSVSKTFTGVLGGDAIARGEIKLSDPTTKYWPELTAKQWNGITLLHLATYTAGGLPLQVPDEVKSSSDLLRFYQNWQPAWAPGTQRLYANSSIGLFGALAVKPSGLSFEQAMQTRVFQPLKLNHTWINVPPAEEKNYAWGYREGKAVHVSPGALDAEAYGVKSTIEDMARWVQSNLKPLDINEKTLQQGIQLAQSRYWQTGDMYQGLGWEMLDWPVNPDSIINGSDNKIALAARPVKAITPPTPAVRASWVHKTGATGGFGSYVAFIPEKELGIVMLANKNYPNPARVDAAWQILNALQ
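20 mM phosphate pH 7.0 + 0.01% (detergent screen) or 0.0001% Triton X-100; 5.3 nM AmpC reagent; cpd preinc 15 min RT; nitrocefin (800 uM stock) to start; A480 q20 s × 4 min; Activity was normalised to no-enzyme and no-compound control wells.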
FMDV inh = blocks foot and mouth disease virus | FMDV antiviral cell-based qHTS | 410,000 tested, 1.2% active | Potency, µM (series often up to 57.9 µM), for the others: top-dose activity change, negative = inhibition, hits mostly inhibitors; calls by dose curve; tested in HEK293T cells; note: read-out not given here; nearly all actives have a fitted effect of over 45% in size
Sm TGR inh = S. mansoni TGR enzyme inhibition | Q962Y6 | purified TGR, DTNB reduction, TNB absorbance 405 nm | Potency, µM (titrated, usually from 114 µM), without a hit: at the top dose activity change, negative = inhibition, most hits filed as inhibitors | 360,000 tested, 3% active; note: nearly all actives have a fitted effect of over 60% in size
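TGR 20 nM + NADPH 100 uM (dispensed conc.), cpd preinc 15 min RT; start with NADPH (500 uM addition) then DTNB (15 mM addition). Kinetic TNB absorbance, 405 nm filter. Four-parameter Hill fit across titration.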
AMA1 RON2 block = inhibitors of Plasmodium falciparum AMA1-RON2 interaction. AlphaScreen AMA1-biotinylated RON2 peptide binding. Potency, µM (highest dose often 58.2 µM), for the others: top-dose activity change, negative = inhibition, most hits filed as inhibitors. 360,000 tested, 0.2% active;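 note: 0% = vehicle wells and -100% = peptide control; nearly all actives have a fitted effect of over 45% in size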
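AMA1 (3D7) with his tag at 25 nM final met compounds first, then biotinylated RON2 peptide at 25 nM; detection used donor plus acceptor beads, 10 µg/mL apiece, read by AlphaScreen after 30 min at room temperature.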
AmpC no deterg = AmpC beta-lactamase inhibition without detergent. AmpC nitrocefin hydrolysis, absorbance 480 nm, 0.0001% Triton. 330,000 tested, 0.52% active. Potency, µM (series often up to 57.1 µM), without a hit: at the highest dose activity change, negative = inhibition, hits mostly inhibitors. AID 485341;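 note: plate controls were no compound for no effect and no enzyme for full effect; nearly all actives have a fitted effect of over 20% in size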
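20 mM phosphate pH 7.0 + 0.01% (detergent screen) or 0.0001% Triton X-100; 5.3 nM AmpC reagent; cpd preinc 15 min RT; nitrocefin (800 uM stock) to start; A480 q20 s × 4 min; Activity was normalised to no-enzyme and no-compound control wells.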
An asterisk follows results filed as active; ? = inconclusive; . = no result shown; [ ] = remark or other dose. A selection: hits, their analogues and other compounds. The true share with any hit is near 4.1%. Unless noted, calls come from the whole dose curve; as a rule, active = well fitted curve in the direction sought with a large enough effect; inconclusive = small, poorly fitted or top-dose-only effect, or another doubt; inactive = no such curve, though single readings can be large; an effect the other way counts as inactive or inconclusive. Unless noted, % is set by controls: 0 for no effect and ±100 for the full control effect; potency is the fitted concentration of half-maximal effect.

SMILES	AmpC inh detg	FMDV inh	Sm TGR inh	AMA1 RON2 block	AmpC no deterg
CCc1ccccc1NC(=O)C(=O)NCCc1sc(-c2cccc(F)c2)nc1C	0%	-9%	2%	.	.
Cc1nn(-c2ccccn2)c2c1C(=O)C(Br)CC2 (stereo not drawn)	-3%	32µM*	2.5µM*	-10%	-11%
Cc1ccccc1NC(=O)CCl	5%	?	22µM*	3%	-14%
Cc1oc(-c2ccc3ccccc3c2)nc1CN(C)C(C)c1ccncn1 (stereo not drawn)	4%	0%	50µM*	21%	-9%
CCCCOc1ccc(-c2cc(C(=O)NNC(=S)NCC)c3ccccc3n2)cc1	-2%	?	6%	18%	-41%
O=C1NC(=O)C(=Cc2ccccc2[N+](=O)[O-])C(=O)N1	.	-11%	.	-5%	.
CN(C)S(=O)(=O)c1cc(NC(=O)CSc2cccc[n+]2[O-])ccc1Cl	7%	-5%	33%	5%	-36%
COc1cc(-c2nc3sccn3c2Nc2c(C)cccc2C)ccc1O	-6%	-2%	1.1µM*	.	.
Cc1cccc(N2C(=O)N(Cc3ccc(C(C)(C)C)cc3)c3ccccc3S2(=O)=O)c1	-3%	-14%	6%	.	.
COc1ccc(OC)c(CNC(=O)CCCn2c(=O)c3cccn3c3cccnc32)c1	16%	-10%	7%	.	.
C[C@H]1CCC[C@]2(C)C[C@H]3OC(=O)C(CN4CCCCCC4)[C@H]3C=C12 (stereo partly drawn)	-2%	22µM*	0%	-1%	-6%
Cc1ccc(CNC(=O)c2ccc3c(=O)n(-c4ccccc4)c(=O)[nH]c3c2)cc1	6%	2%	2%	.	.
Cc1cc([C@](C)(N)C(=O)O)ccc1P(=O)(O)O	.	-5%	.	.	.
Cc1ccc(N2CCN(S(=O)(=O)c3nnc(NC(=O)c4cccc(F)c4)s3)CC2)cc1	14%	-30%	10%	.	.
O=C(CN1C(=O)c2cccc3cccc1c23)Nc1ccccc1Br	9%	-3%	-1%	.	.
Cc1ccc(CNc2nc(CN3CCCCC3c3cccnc3)nc3ccccc23)o1 (stereo not drawn)	.	-15%	.	.	.
CC1COCC(C)N1C1=C(Cl)C(=O)c2ccccc2C1=O (stereo not drawn)	.	40µM*	.	?	.
OCCCn1c(-c2ccc(F)cc2)csc1=Nc1ccc(F)cc1	-4%	0%	-30%	.	.
COc1ccc(N(C(=O)c2cnccn2)C(C(=O)NC2CCCCC2)c2ccc(Cl)cc2)cc1 (stereo not drawn)	.	-6%	.	15%	.
O=C(Nc1ccc2nn(-c3ccccc3)nc2c1)c1ccc2c(c1)OCCO2	?	25µM*	-38%	-3%	-39%
COc1ccc(-c2nc(CSCC(=O)N3CCc4ccccc4C3)c(C)o2)cc1OC	-12%	?	32µM*	-2%	109%
C[C@H]1CC[C@]2(NC1)O[C@H]1C[C@H]3[C@@H]4CC[C@H]5C[C@@H](O[C@@H]6O[C@H](CO)[C@H](O[C@@H]7O[C@H](CO)[C@@H](O)[C@H](O[C@@H]8OC[C@@H](O)[C@H](O)[C@H]8O)[C@H]7O[C@@H]7O[C@H](CO)[C@@H](O)[C@H](O)[C@H]7O)[C@H](O)[C@H]6O)CC[C@]5(C)[C@H]4CC[C@]3(C)[C@H]1[C@@H]2C	.	25µM*	.	.	.
CCc1cccc(C)c1NC(=O)Cn1nnc(-c2nc(-c3ccccc3F)no2)c1N	13%	-1%	2%	.	.
CCN1C(=O)C2(C(C(=O)c3ccc(C)o3)=C(O)C(=O)N2CCCN2CCOCC2)c2ccccc21 (stereo not drawn)	2%	.	50µM*	2%	2%
CC(C)NC(=O)c1cc(-c2ccco2)nn1-c1ccc(Cl)cc1	2%	-3%	2.8µM*	-20%	-34%
SMILES	AmpC inh detg	FMDV inh	Sm TGR inh	AMA1 RON2 block	AmpC no deterg
Cc1cc2ncn(-c3ncccc3[N+](=O)[O-])c2cc1C	3%	-4%	45µM*	-8%	-20%
Cc1c(Cl)cccc1N1C(=O)CC(N(O)c2ccccc2)C1=O (stereo not drawn)	?	-2%	13µM*	-18%	-23%
Cc1occc1-c1nnc(SCC(=O)c2ccc(F)cc2)n1Cc1ccco1	0%	-4%	22µM*	-26%	-19%
CCOc1cccc2sc(NC(=O)CCS(=O)(=O)c3ccccc3)nc12	-7%	-9%	-29%	-26%	11%
COc1ccc(NC(=O)c2oc3ccc(S(=O)(=O)N4CCCCC4)cc3c2C)cc1	1%	18µM*	7%	.	.
CC(=O)OCC1=C(C(=O)O)N2C(=O)C(NC(=O)c3ccc(COc4ccc(Cl)cc4)o3)C2SC1 (stereo not drawn)	-3%	-11%	22µM*	2%	-9%
COc1ccccc1N1C(=O)[C@@H]2[C@H](C1=O)[C@H](C(=O)c1ccc(OC(C)=O)cc1)N1N=CC=C[C@@H]21	-6%	7%	16µM*	-2%	72%
O=C(c1cc(-c2cccc(Cl)c2)on1)N1CCCCCC1	?	21%	3%	-10%	19%
Cc1ccc2nc(NC(=O)CCCC(=O)O)sc2c1	5%	7.9µM*	3%	1%	-7%
O=C(O)c1ccc(S(=O)(=O)N2CCCc3ccccc32)cc1	0%	-12%	-9%	-6%	-11%
CCN(CC)S(=O)(=O)c1cccc(C(=O)N/N=C/c2ccc(O)c(O)c2O)c1	-9%	?	?	-6%[11.6 µM]	20µM*
CC(C)C1(c2ccsc2)NC(=O)NC1=O (stereo not drawn)	.	-2%	.	-8%	.
Fc1ccc(C2=NN(c3ccccc3)C(c3ccco3)C2)cc1 (stereo not drawn)	9%	-8%	0%	145%	-16%
COc1cc(NS(=O)(=O)c2ccc(NC(=S)NC(C)=O)cc2)nc(OC)n1	.	92%	.	8%	.
CCOC(=O)N1CCc2c(sc(NCc3sccc3C)c2C(=O)Nc2cc(OC)ccc2OC)C1	-5%	-1%	-34%	.	.
COCc1ccc(CN2Cc3ccccc3OC(c3ccccc3OC)C2)o1 (stereo not drawn)	.	-3%	.	.	.
CC(=O)c1ccc(S(=O)(=O)N(C)C(C)CCc2ccco2)cc1 (stereo not drawn)	0%	-3%	40µM*	-6%	-5%
Cc1cc(C)cc(NC(=O)Cn2c(C)cc(C)c(C#N)c2=O)c1	6%	-23%	3%	.	.
CC(C)(C)OC(=O)NCCCCCc1cn([C@@H](CO)C(=O)NCCCCCCCCCCC(=O)N2CCN(C(=O)OC(C)(C)C)CC2)nn1	6%	7.1µM*	4%	-1%	271%
CCN(CC)c1ccc(/C=C2\C(=O)N(c3nnc(C)c(=O)[nH]3)N=C2C)cc1	0%	28µM*	-14%	14µM*	139%

From PubChem
